# RAD52 anneal inh: blocks human RAD52 DNA annealing; P43351; recombinant RAD52 DNA annealing, FRET fluorescence; inhibition, % at 18.7 µM; actives 0.46% (n = 360,000);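 active = every replicate showing at least 50% inhibition; inconclusive = mean inhibition at least 50% but not in every replicate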
# Target sequence (P43351 whole entry, looked up): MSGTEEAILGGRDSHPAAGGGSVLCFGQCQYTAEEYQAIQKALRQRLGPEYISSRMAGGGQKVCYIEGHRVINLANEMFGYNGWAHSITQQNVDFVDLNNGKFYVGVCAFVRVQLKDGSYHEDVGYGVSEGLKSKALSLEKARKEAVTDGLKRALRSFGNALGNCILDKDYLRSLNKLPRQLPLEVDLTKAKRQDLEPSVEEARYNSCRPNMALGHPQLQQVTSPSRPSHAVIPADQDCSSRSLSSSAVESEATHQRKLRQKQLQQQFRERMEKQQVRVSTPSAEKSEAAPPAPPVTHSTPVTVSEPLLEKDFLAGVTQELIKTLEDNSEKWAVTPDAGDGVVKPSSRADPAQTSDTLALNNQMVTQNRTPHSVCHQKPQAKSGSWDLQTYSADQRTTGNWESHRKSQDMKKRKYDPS
# MLL AF4-AF9 inh: inhibitors of human MLL-AF4/AF9 interaction; P42568; AlphaScreen, biotin-AF4 peptide binding to FLAG-AF9; actives 0.47% (n = 350,000); inhibition, % at 10 µM; AID 651704;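 active = every replicate reaching a set inhibition limit, whatever the replicate mean, cut at about 25% in these data; inconclusive = mean inhibition reaches that limit but some replicates miss it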;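 note: 0% = plate neutral control median and 100% = total signal loss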
# FGF22 binding: binders of recombinant human FGF22 by thermal shift; SYPRO orange fluorescence; percent of sucrose octasulfate shift, DMSO zero; activity (Tm shift, normalised), % at 9.99 µM; actives 1.5% (n = 340,000); Q9HCT0; AID 651658;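 active = mean Tm shift, scaled 0 neutral to 100 positive control, at about 1.3% or above, every replicate too, limit read from the data; inconclusive = no clear call, values can overlap the other calls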
# Target sequence (Q9HCT0 whole entry, looked up): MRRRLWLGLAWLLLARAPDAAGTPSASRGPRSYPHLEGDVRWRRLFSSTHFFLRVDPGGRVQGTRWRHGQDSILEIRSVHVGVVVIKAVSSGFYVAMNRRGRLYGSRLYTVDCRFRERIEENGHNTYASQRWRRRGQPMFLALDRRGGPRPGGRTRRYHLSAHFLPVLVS
# DENV2 CPE: protects cells from dengue virus 2 cytopathic effect | DENV2-infected cells, cytopathic effect rescue, plate reader | CPE inhibition, % at 9.99 µM | actives 1.7% (n = 350,000); in the data active = CPE inhibition above about 20%, passing the limit was not always enough; inconclusive = no clear call, values can overlap the other calls; tested in BHK-21 cells;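 note: 0% = median of neutral control wells and 100% = median of positive control wells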
# ERAP1 HTS inh: inhibitors of human ERAP1 aminopeptidase. Q9NZ08. recombinant ERAP1, Leu-AMC fluorescence, 60 min. inhibition, % at 10.7 µM. actives 0.15% (n = 340,000). AID 652197;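 active = mean replicate inhibition of at least 30%, or all replicates individually reaching that 30% level; inactive = mean below 30% and not every replicate reaching it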;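 note: 0% = neutral control wells and 100% = L-leucinethiol positive control wells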
# * hit, by the source's call; ? = inconclusive; · = not tested or not shown; ! = not confirmed by another sample. Shown are actives, neighbours in structure and some others; about 4% of the full set was active somewhere.
SMILES,RAD52 anneal inh,MLL AF4-AF9 inh,FGF22 binding,DENV2 CPE,ERAP1 HTS inh
OCCC1CN(Cc2nc3c(s2)CCCC3)CCN1CCc1ccccc1 (stereo not given),-3.4,0.5,43.5*,6.9,-5.8
C[C@H]1CN([C@@H](C)CO)C(=O)c2cccc(NC(=O)NC3CCCCC3)c2O[C@@H]1CN(C)CC1CCCCC1,-9.3,6.4,-0.1,29.7*,-2.6
C[C@H]1CN([C@@H](C)CO)C(=O)c2cc(NC(=O)Nc3ccc(F)cc3)ccc2O[C@H]1CN(C)C,-0.3,-1.3,0.1,-0.7,-1.0
COc1ccc(CN(C)C[C@@H]2OCCCC[C@@H](C)Oc3ccc(NS(=O)(=O)c4ccc(Cl)cc4)cc3C(=O)N([C@@H](C)CO)C[C@@H]2C)cc1,55.6*,1.1,-0.2,11.2,-3.4
Cc1ccnc(NC(=O)c2ccc(Cl)c(NC(=O)C(C)Oc3ccccc3)c2)c1 (stereo not given),-45.0,-8.6,43.2*,-3.5,-3.5
C[C@@H]1CCCCO[C@@H](CN(C)Cc2ccncc2)[C@H](C)CN([C@@H](C)CO)C(=O)c2cc(NC(=O)CCC(F)(F)F)ccc2O1,-1.4,-4.5,0.1,-5.4,2.8
COc1cccc(NC(=O)N2CC3(C2)[C@@H](c2ccccc2)[C@@H](CO)N3C(=O)C2CCC2)c1,-24.9,-1.0,-0.1,8.8,-0.9
Cc1nc2sc(-c3ccccc3)cc2c(=O)n1N,-12.1,4.4,-0.3,4.6,-3.4
CCCC#Cc1cnc2c(c1)C(=O)N([C@@H](C)CO)C[C@H](C)[C@@H](CN(C)Cc1ccncc1)O2,1.1,-11.7,-0.1,5.7,-5.2
CC(C)NC(=O)Nc1ccc2c(c1)C(=O)N([C@H](C)CO)C[C@H](C)[C@@H](CN(C)C(=O)CCC(F)(F)F)OCCCC[C@@H](C)O2,1.1,-1.5,0.4,-0.9,-0.5
COc1ccc2c3c(n(C)c2c1)[C@@H](CO)N(C(=O)Nc1ccc(F)cc1)CC31CCN(Cc2cccnc2)CC1,·,38.6*,·,5.5,·
COCC(=O)N1C[C@H]2[C@@H](c3ccccc31)[C@H](CO)N2C(=O)Nc1ccccc1Cl,3.9,0.4,0.4,-0.6,0.1
Cc1cc(-c2ccccc2)[nH]c(=O)c1C#N,-5.6,-2.3,43.1*,-4.3,1.8
CC(C)N1CCN(Cc2ccc3c(c2)Cc2ccccc2-3)CC1CCO (stereo not given),-3.2,4.0,42.9*,1.4,-3.0
CC(=O)c1ccc(N2CCN(C(=S)Nc3ccc(Cl)c(Cl)c3)CC2)cc1,-20.2,-0.1,0.1,53.3*,-2.7
Cc1[nH]c(=O)[nH]c1C(=O)CCCCC(=O)O,-10.7,73.4*,-0.2,-4.7,-1.6
COC(=O)C[C@H]1CC[C@H]2[C@H](COc3ccc(NC(=O)c4ccc(F)cc4)cc3C(=O)N2C)O1,2.7,-2.2,-0.1,-1.6,-2.7
CNC[C@H]1OCCCC[C@@H](C)Oc2ccc(NS(=O)(=O)c3cn(C)cn3)cc2C(=O)N([C@H](C)CO)C[C@H]1C,·,·,-0.4,5.2,·
COc1ccc(-c2nc(N3CCN(C)CC3)sc2-c2ccc(OC)cc2)cc1,9.9,33.6*,-0.4,-2.3,-1.1
Cc1cc2occ(CC(=O)NC3CCCc4ccccc43)c2cc1C (stereo not given),-10.5,-1.6,43.3*,18.2,0.4
Cc1nn(CC(=O)NC2CC2)c(C)c1S(=O)(=O)N(C)C,-3.3,-2.0,43.1*,2.7,1.4
COc1ccc(-c2ccc([C@H]3[C@@H](CO)N4CCCCN(C(=O)c5ccc6c(c5)OCO6)C[C@@H]34)cc2)cc1,-22.5,-3.2,-0.3,12.0,-1.9
C[C@@H]1CN([C@H](C)CO)S(=O)(=O)c2ccc(-c3cncnc3)cc2O[C@@H]1CN(C)C(=O)C1CCC1,8.9,0.4,-0.1,-9.6,0.9
COc1ccc2oc(C(=O)NCC3CCCO3)c(C)c2c1 (stereo not given),-7.1,-4.1,0.0,6.3,4.3
CCCNC(=O)N1CC2(CN(Cc3cccc(OC)c3)C2)c2c([nH]c3cc(OC)ccc23)[C@H]1CO,0.7,36.2*,-0.2,1.2,1.0
SMILES,RAD52 anneal inh,MLL AF4-AF9 inh,FGF22 binding,DENV2 CPE,ERAP1 HTS inh
C[C@@H]1CN([C@H](C)CO)C(=O)Cc2cc(NC(=O)Nc3cccc4ccccc34)ccc2O[C@@H]1CN(C)Cc1ccc2c(c1)OCO2,31.4,0.4,-0.2,1.7,-3.7
Cc1ccc(S(=O)(=O)N(C)C[C@@H]2OCCCC[C@H](C)Oc3ccc(NC(=O)Nc4ccc5c(c4)OCO5)cc3C(=O)N([C@H](C)CO)C[C@H]2C)cc1,1.4,2.9,0.1,0.6,-4.2
C[C@H](CO)N1C[C@H](C)[C@@H](CN(C)S(=O)(=O)c2ccc(F)cc2)OCCCC[C@H](C)Oc2ccc(NS(C)(=O)=O)cc2C1=O,-43.1,-1.1,-0.3,26.7*,3.3
N#C/C(C(=O)N1CCOCC1)=c1/s/c(=C\c2ccccn2)c(=O)n1-c1ccccc1,-44.1,0.4,-0.1,16.5,-1.8
COc1cccc2c1OCC/C2=N\NC(=O)C(C)Oc1ccc([N+](=O)[O-])cc1 (stereo not given),-16.5,-1.2,62.0*,11.9,-1.5
Cc1c(C(=O)Nc2ccc(C(=O)Nc3ccccc3)cc2)cccc1[N+](=O)[O-],-7.3,-1.7,0.1,25.9*,-6.2
Clc1cccc(Cc2c(-c3cccc(Br)c3)nc3c4ccccc4ccn23)c1,-47.5,0.7,43.3*,12.5,-2.2
O=C(c1ccc(C(F)(F)F)cc1)C1CCCN(C(=O)CCN2CCCO2)C1 (stereo not given),-12.4,0.4,43.9*,9.2,-0.6
Cc1ncc(CO)c(/C=N/NC(=O)c2cc(Br)ccc2O)c1O,-38.6,28.3*,·,0.5,-1.9
O=C(O)C1=C[C@@H](c2ccc(C(F)(F)F)cc2)C[C@@H](OCc2ccc(CO)cc2)O1,1.4,-1.9,0.1,3.4,10.4
C[C@@H]1CN([C@@H](C)CO)C(=O)c2cc(NS(=O)(=O)c3cccs3)ccc2O[C@@H](C)CCCCO[C@H]1CN(C)Cc1ccc2c(c1)OCO2,·,·,-0.1,36.6*,·
CCC(=O)N1CC(=O)N2[C@H](CO)[C@H](c3ccc(C#CCc4ccccc4)cc3)[C@H]2C1,-8.0,-6.1,·,-1.8,-0.1
C[C@H]1CCCCO[C@H](CN(C)Cc2ccc(Cl)c(Cl)c2)[C@@H](C)CN([C@@H](C)CO)C(=O)c2cc(NS(=O)(=O)c3ccc(F)cc3)ccc2O1,28.3,-1.2,-0.3,22.2*,0.2
O=C(COC(=O)c1ccc(Cl)nc1)NCc1ccc(F)cc1,-21.7,-1.2,0.0,-4.4,-1.6
COc1ccc(S(=O)(=O)N2CCCCCC2)cc1C(=O)N(C)Cc1ccc(C(C)(C)C)cc1,-2.9,1.7,0.1,58.7*,-1.0
Cc1cc(C)cc(NC(=S)N(Cc2ccc(Br)cc2)Cc2ccc(C(=O)O)cc2)c1,-19.9,-1.9,42.5,·,1.0
C[C@@H]1CN([C@H](C)CO)S(=O)(=O)c2ccc(-c3cccc(C#N)c3)cc2O[C@H]1CN(C)C(=O)Nc1cc(F)ccc1F,-3.8,-1.6,0.1,29.4*!,8.6

# Compound activity deposited in PubChem by Broad Institute.
